From ChEMBL document CHEMBL3988442, “University of Dundee, Small-Polar-MMV Screening Library” (2021)

Columns and labels:
[1] = target: T1, Aspartate--tRNA(Asp/Asn) ligase (Mycobacterium tuberculosis (strain ATCC 25618 / H37Rv)) (UniProt P9WFW3); experiment: Assay for Asp RNA synthetase-1 from Mycobacterium tuberculosis; format: functional; parameters: scale not given: direction of the effect not stated beside the values; settings: 30 µM; further: in the data most compounds retested in dose-response had high values
T1 sequence (whole entry): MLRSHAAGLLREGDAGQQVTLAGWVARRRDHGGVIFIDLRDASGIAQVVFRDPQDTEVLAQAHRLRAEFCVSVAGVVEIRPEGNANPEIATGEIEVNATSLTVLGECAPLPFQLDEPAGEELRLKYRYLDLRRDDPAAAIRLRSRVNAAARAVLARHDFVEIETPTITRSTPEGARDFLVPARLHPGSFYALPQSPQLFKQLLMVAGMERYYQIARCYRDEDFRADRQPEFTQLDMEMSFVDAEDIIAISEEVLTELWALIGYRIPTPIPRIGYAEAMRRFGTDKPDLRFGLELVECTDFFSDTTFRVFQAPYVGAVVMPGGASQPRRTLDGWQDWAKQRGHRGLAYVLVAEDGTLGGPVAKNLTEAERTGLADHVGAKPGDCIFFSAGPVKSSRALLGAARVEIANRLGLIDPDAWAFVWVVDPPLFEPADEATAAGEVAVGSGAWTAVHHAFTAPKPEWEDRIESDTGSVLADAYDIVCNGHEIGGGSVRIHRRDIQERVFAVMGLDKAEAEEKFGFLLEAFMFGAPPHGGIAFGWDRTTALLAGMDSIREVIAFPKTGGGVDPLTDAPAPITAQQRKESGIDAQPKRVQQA

[2] = target: Shiga toxin 2 (Escherichia coli O157:H7) (UniProt P09385+P09386); experiment: E. coli 0.157:H7 Shiga Toxin SOP - stx2 screening assay; format: functional; parameters: scale not given: direction of the effect not stated beside the values; settings: 30 µM

SMILES	Percent Effect [1]	Percent Effect [2]
O=C(C1CCOC1)N1C[C@H]2CN(Cc3nccs3)C[C@H]2C1 (some centres undefined)	-1.88%	1.98%
Cc1cnc(CN(C)CC2CCCN2c2cccnn2)cn1 (centres undefined)	2.77%	7.46%
Cc1ccc(CNC(CN2CCN(C)CC2)c2ccccc2)cc1 (centres undefined)	3.88%	-2.09%
Fc1ccc(CCN2CCC(c3nnc(-c4cccnc4)o3)CC2)cc1	4.51%	-76.7%
N#Cc1cn(C2CC2)c(=O)n(CC(O)c2ccc(OC(F)F)cc2)c1=O (centres undefined)	1.23%	14%
COCc1nc(C(=O)N2CCCCC2Cn2cc(C)cn2)cs1 (centres undefined)	0.0865%	5.33%
COCC(=O)N1CC[C@@H](O)[C@@H]1Cc1ccccc1	4.62%	3.46%
COc1c(C2CCCN2C(=O)c2ccnc(N(C)C)c2)c(C)nn1C (centres undefined)	2.59%	25.8%
CNc1nc2c(s1)C(c1cccc(F)c1F)CC(=O)N2 (centres undefined)	34.5%	3.28%
CN(CCN1CCOCC1)C(=O)CCCc1ccccc1	-6.41%	0.944%
Cc1cccc(NC(=O)c2sccc2C)n1	-4.94%	-1.59%
O=C(NCc1cc[nH]n1)N1CCCCC(N2CCCC2)C1 (centres undefined)	2.84%	14.9%
COCC1CN(Cc2ccc(C)o2)Cc2cn(C)nc21 (centres undefined)	11.7%	-13.2%
COC(=O)Cn1c(=O)nc2n1C(=O)N(c1ccc(Cl)cc1)C2	1.73%	-16.1%
Cc1ccc(S(=O)(=O)NC(=O)c2c(C)noc2C(C)C)cc1C	1.59%	8.34%
CC(CNCc1ccncc1)Oc1ccccn1 (centres undefined)	-2.38%	-57%
CCc1nccn1C1CCCN(C(=O)c2csc(COC)n2)C1 (centres undefined)	4.12%	-14.9%
COCc1nc2cc(NCc3ccc(C)o3)ccc2o1	25.1%	-21.1%
Cc1ccccc1S(=O)(=O)N1CCCCC1c1ccn[nH]1 (centres undefined)	0.632%	35.1%

SMILES	Percent Effect [1]	Percent Effect [2]
Cc1cc(N(C)Cc2noc(C)n2)n2nc(C)c(C)c2n1	-0.251%	-8.78%
N#Cc1ncn(CCC(=O)Nc2c(Cl)cccc2Cl)n1	6.68%	-17.7%
O=C(CN1CC(n2cccn2)C1)NCCCc1ccccc1	0%	-22.1%
Cc1nc2cc(O)nn2c(C)c1CCC(=O)N(C)Cc1cscn1	8.09%	4.66%
CCc1nnc2n1CCN(Cc1csc(-c3ccc(C)o3)n1)C2	0.544%	-33.1%
Cc1cnn(CC2CN(CC(=O)Nc3nnc(C)s3)CCO2)c1 (centres undefined)	-4.68%	7.65%
CN1[C@H](Cn2cccn2)C[C@@H]2CN(C(=O)Cc3cccs3)CC[C@@H]21	3.12%	-12.8%
CCC(C)(NCC(=O)Nc1ccccc1)c1nc(C)cs1 (centres undefined)	1.93%	15.8%
Cc1nc(CNCc2c(C)nn(C)c2N2CCOCC2)cs1	-5.61%	23.3%
c1ccc(-c2noc(CNC3CCc4ncnn4C3)n2)nc1 (centres undefined)	0.903%	16.9%
CC(NC(=O)NCCCO)c1ccc2c(c1)OCCO2 (centres undefined)	0.291%	-10.2%
O=C(c1cc(=O)[nH]c(=O)[nH]1)N1CCCCC1c1nc2cc(F)ccc2[nH]1 (centres undefined)	-0.139%	9.59%
O=C(c1ccc(OCC2CC2)nc1)N1CCCC(n2ccnc2)C1 (centres undefined)	-9.61%	-43.4%
Cc1csc(N2CCN(CC(=O)Nc3nncs3)CC2C)n1 (centres undefined)	-3.09%	3.44%
CCN(C(=O)CN(C)C(c1cccc(F)c1)c1ccccn1)C1CC1 (centres undefined)	-2.49%	8.33%
CC(C)c1nnc2n1CC(CNCc1ccncc1)CC2 (centres undefined)	-2.34%	-14.7%
Cc1noc(C)c1CN1CCN(Cc2nccn2C)CC1	-5.33%	-1.2%
Cc1ccc(C)c(C(=O)CN2C(=O)c3ccccc3CS2(=O)=O)c1	2.42%	-18.8%
